Reference: the supplement of paper PMC11417369
Over roughly 25,000 sequences, “ln(normalized median fluorescence intensity)” has its median near 7.1; the highest 2% begin near 10. For the sample, the highest values were picked, then their nearest neighbours and some sequences at random.

Each sequence was assayed on PfSIP2 AP2 domain 1 (GST-tagged) (assay: gcPBM binding intensity (ln(normalized median fluorescence intensity)); higher = stronger DNA binding).
How it was run: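 Probes on an Agilent 4 × 180k array were primer-extended, double-stranded and 36 bp long, taken from intergenic genomic regions, with negative controls added. GST-tagged P. falciparum DNA-binding domains from E. coli, about 25 μg on average, were applied to the array for 1 h in 1× PBS containing 1% milk, 0.2 mg/ml BSA, 0.5% salmon testes DNA and 0.03% Triton X-100. Binding intensity, obtained after Alexa488 anti-GST antibody detection and a 488 nm scan, is the highest Masliner-normalised natural-log median intensity across replicate spots of either probe orientation.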

Sequence	gcPBM binding intensity (ln)
GAATATGAATATTTGCGTACTTATATAACTGTTCTA [XGTACX_site883]	6.83
ATTTTTTTTTTTTTTATTCCCCTTTCGAAAAAAACC [CACACA_negctrl_site1139]	7.18
AAAGAAATAAGGTGCACACATATACAGATATATATA [CACACA_site4399]	11.9
AAAAATATAATATAATGTACACATAAACAAAAAAAA [XGTACX_site3658]	7.04
TTTATCTAAATATGTGTGCACTCGTTAATTTTTTTT	10.5
TTGTTTATCAACAGCACACACAACAACAACAACAAC [CACACA_site458]	7.25
CCATAGATATTTTATACACACATATAATATATTAAT [CACACA_site373]	7.17
AAAAAAAAAAAAAGTGCACACTTTTAATATAAATAT [CACACA_site3314]	10.8
GATTCATCTAAACACCGTACATATTATATATATATA [XGTACX_site6030]	9.22
AATATATTTTTTTTTTGTACATATTGTAAAATAATA [XGTACX_site6805]	6.99
AATTTCTTTTTCGATATACACACTGTATGTGTCTAA [CACACA_site3975]	6.94
CTTATTTTGTTATAAGTGCATTTTTTAAAATTTCTT	9.64
TAATATAATGATGCAGTGCATATGTTAAAATGAAAA	8.72
TTTCCTCATTTTATCATACACACTTGTTTATATGTG [CACACA_site8202]	6.92
TGAGCACAAATACAGGTGCATATAAAATATATGACG	10.5
AATGACTACATAATAGTGCAATATTAAAGAAAATTA	8.55
TATTCAGGTCCAATGGTGCAATATATTTTTGTAATA [GTGCAC_site9607]	10.5
AGGATAACATACAAAAGTACATAAAACTAAAAAAAC [XGTACX_site26]	7.32
AAAAGTATATATTCAGTGCATAGTCTTTAAATATAA [GTGCAC_site9522]	8.15
AAATATTACATTTGTTAAATAATATGTTATACATAA [XGTACX_negctrl_site484]	6.96
ATCTATTTCTATTGTTGTACTTATTTTTCATTGTTT [XGTACX_site6942]	7.27
TATAATAGTTCATAGGTGCAATATAATAAATTTATA [GTGCAC_site9573]	9.98
AAAATATAAAGTATTTGTACATAATATATTTTTAAA [XGTACX_site3494]	6.81
CCTTTCACATATAATACATGCATTATTATATATGAA [TGCATGCA_site287]	7.51

Sequence	gcPBM binding intensity (ln)
ACAAAATTTACAAAATGTACAAAATATACAAAATAT [XGTACX_site6465]	6.99
ATTGTGCACTTATATGCACACATTTTAGTTTTTTTT [CACACA_site2028]	10.6
TTGTATCCTTAATGCATGCACCAAATAACAAAAGTA	10.6
ATGCACTCATTGTGCACACGCATATTACGAAAAGAA [CACACA_site2638]	10.2
ATTATTTATATTATGGTGCATAATTTTGGGTTTCTT	10.2
AAAAAAAAAAAAAGCACACATATAAATATGAATAAA [CACACA_site1393]	7.18
AAACAAAAAATATATACACACTAAACATAAAAAAAA [CACACA_site4185]	6.86
GATGAGGACAAACACACACACATAAGTTGATACATA [CACACA_site3424]	7.27
CGGCTATTTCTATATACATGCATTTAAAAAAAAAAT [TGCATGCA_site354]	7.27
CAAAAGGATATGCACACACACACACGGATATTTATA [CACACA_site7099]	7.41
CGGACATACATAGGAACATGCAAAATTTTTTATTTT [TGCATGCA_site575]	6.78
TTTTGCAATAATGTTGCACACTAAATAGTCATATAT [CACACA_site7977]	7.61
AATTTTGGAACGTGCACACATATGTAATATATATAT [CACACA_site3067]	10.1
ATTATAAAAGAATTTTTTTTTATTTCATTAAAATAT [CACACA_negctrl_site1137]	6.57
TATTTTTGGTTATGTGTGCACTATGAACAACAAAAT	10.5
TGTAGAAATGGGTGCACACACATATATAATATATAT [CACACA_site2507]	12.3
TTTTATATTCCACAAAAAATTATATAATAATAGAAC [CACACA_negctrl_site1741]	7.26
TGTCTTGTAAATTATTGTACTATTTAAAGTATACAA [XGTACX_site7864]	7.21
TATATATATATATAGGTGCAATATTGAAAAAATATC [GTGCAC_site9535]	9.82
ATATTACAAATATAATGTACAAAATATAAATATGCA [XGTACX_site8106]	6.85
AACAAATATATTAACACACAAACATATAAACCAATG [CACACA_site3970]	7.19
GTGTATTTGGTGCGCACACACATGCAAAAAGAAATA [CACACA_site4768]	11.6
TCTTTAAAAAAAAAAAAAAAAAATTCCAAATAAATA [TGCATGCA_negctrl_site538]	6.72
TACAAACAATTAAACAAACACACATATACATGTATA [CACACA_site2061]	6.92
